# Assay results as given in the supplement of paper PMC3334620.
# The full ranking holds about 33,000 sequences; the median of “E-score (-0.5 to 0.5)” is about -0.021, and the highest 2% start at about 0.32. Only a selection was taken, and the highest values are over-represented in it overall.
# Biological target: T1, Zap1 (UniProt P47043)
# T1 sequence: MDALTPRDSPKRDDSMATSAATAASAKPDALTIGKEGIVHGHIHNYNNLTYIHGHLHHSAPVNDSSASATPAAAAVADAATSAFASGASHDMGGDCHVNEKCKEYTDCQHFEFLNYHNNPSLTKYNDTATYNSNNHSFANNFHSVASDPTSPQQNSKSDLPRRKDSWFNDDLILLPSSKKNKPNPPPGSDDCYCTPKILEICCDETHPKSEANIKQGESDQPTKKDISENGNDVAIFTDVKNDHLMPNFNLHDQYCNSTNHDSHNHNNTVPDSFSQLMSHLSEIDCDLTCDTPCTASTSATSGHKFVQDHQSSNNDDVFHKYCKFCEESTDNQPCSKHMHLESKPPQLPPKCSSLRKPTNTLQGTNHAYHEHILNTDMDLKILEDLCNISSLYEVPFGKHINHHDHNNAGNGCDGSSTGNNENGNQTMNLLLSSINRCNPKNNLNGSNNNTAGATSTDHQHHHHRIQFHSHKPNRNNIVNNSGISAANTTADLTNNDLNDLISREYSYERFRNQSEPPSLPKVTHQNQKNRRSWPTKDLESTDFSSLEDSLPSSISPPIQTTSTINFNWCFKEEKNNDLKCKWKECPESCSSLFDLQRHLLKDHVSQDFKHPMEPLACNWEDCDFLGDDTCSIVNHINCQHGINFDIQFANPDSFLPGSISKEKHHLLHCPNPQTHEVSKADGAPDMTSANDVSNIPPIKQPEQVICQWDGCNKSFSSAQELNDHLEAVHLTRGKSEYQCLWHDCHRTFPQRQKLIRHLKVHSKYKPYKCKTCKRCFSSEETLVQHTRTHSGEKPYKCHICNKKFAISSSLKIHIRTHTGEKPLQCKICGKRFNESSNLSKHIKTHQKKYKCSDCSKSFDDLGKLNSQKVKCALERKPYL
# Assay: PBM E-score (8-mer binding enrichment) (E-score (-0.5 to 0.5)); higher = stronger / more preferred TF binding
# Settings: protein concentration: 200 nM; construct: GST-full length
# In short: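 Universal all-10-mer Agilent arrays, fresh or stripped once, were converted to double-stranded form by primer extension. GST-tagged yeast transcription factors from PURExpress in vitro transcription/translation, full-length or DNA-binding domain only, were applied at about 100-200 nM and detected with fluorescent anti-GST. After masliner normalisation, the Universal PBM Analysis Suite scored each ungapped eight-base word together with its reverse complement by E-score.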
row,Sequence,PBM E-score
1,TATGACCA,0.288
2,AAGTTCAC,-0.108
3,CGGTTTAA,0.0515
4,ATTTAACC,0.418
5,ACCCTCAC,0.251
6,AGTCTTAT,-0.115
7,AACCCCCA,-0.0716
8,ACGGTCAG,0.0381
9,GATAACGA,0.00419
10,CATCGTTC,-0.015
11,CTCGTAAC,0.327
12,CGTGACCA,0.35
13,AGGGTGTC,0.304
14,AAACCCAA,0.312
15,GGTTGTTA,0.355
16,CAGGAGGG,0.143
17,AAGGTATG,0.226
18,ATGTACCC,0.216
19,AGTAACGA,0.0604
20,CCAATTAC,0.103
21,AGGGTACT,0.441
22,AAGGTTCG,-0.0644
23,ACTAACTG,0.126
24,AACCGGGG,-0.00821
25,AGGAACCA,0.0162

row,Sequence,PBM E-score
1,AGCGCCAG,-0.256
2,ATAGGTTA,0.46
3,CAACCCTA,0.442
4,CGGTTGTA,0.153
5,AGCCCTAC,-0.12
6,ATCGACCG,-0.132
7,AATCAAAG,0.0185
8,GTGGTAAA,-0.0285
9,CCCTAGGA,0.0656
10,CGCCCATC,-0.171
11,CCGGCCTC,-0.0295
12,AACCATTG,0.271
13,GGGGGGAA,-0.411
14,ATACAGAA,0.0186
15,TAAAGGTA,0.34
16,ACCATTCT,0.0676
17,AATAACGA,-0.036
18,AGGGTACA,0.337
19,GGCGGTAA,0.125
20,AACGTACT,0.0257
21,AACCCCGG,0.337
22,AGTTATAC,0.104
23,AACCCACG,0.156
24,GGGTAACC,0.46
25,AATTAACC,0.327

row,Sequence,PBM E-score
1,GACTTAGC,-0.317
2,CAGTAACA,-0.0862
3,AACTTAAC,0.244
4,CCTTAAAC,0.143
5,TGGGTACA,0.174
6,ACCTCTAT,0.293
7,AAAGCAGG,-0.075
8,CCCTTTTA,0.0826
9,AGGTTAAA,0.376
10,CCGAGAAA,0.187
11,CGCAAACC,0.0968
12,CCAGGGAC,-0.163
13,AGACGCTA,-0.167
14,GTTGAACA,-0.15
15,GTACCCAA,0.234
16,AAACAGGT,0.135
17,CGCCTTCA,-0.26
18,ATAACAGC,-0.0193
19,CCACCCAC,0.263
20,GGTAATAA,0.338
21,GCTAATCC,-0.0663
22,ACCCCCGG,-0.0785
23,CCTTAGAA,0.211
24,AACCCATA,0.391
25,AGGGTAAA,0.235

row,Sequence,PBM E-score
1,AAATACCC,0.328
2,ACTCTGCA,0.0815
3,AAGGTTCA,0.054
4,ATGGTCAC,0.312
5,CTGTTGCA,0.201
6,ACGGTTTC,-0.0123
7,AGTGGAAG,-0.204
8,GAATGGCC,0.188
9,GGACCCTA,0.159
10,GAGGGCAA,-0.0412
11,TGATTGAA,0.154
12,AAGGTTGA,0.149
13,ATAGTTGG,-0.0799
14,GGTCCTCA,0.0332
15,ATTACCAA,0.18
16,CCAAGTTA,0.0627
17,ACTACCTA,0.161
18,ACGGTTAT,0.414
19,TATTAATA,0.0379
20,CGGGTATA,0.317
21,GTGGGTGA,0.0723
22,GCCACAAA,0.221
23,CAGTGACG,-0.0109
24,ACTGGTTA,0.405
25,GGGGCTTA,-0.25

row,Sequence,PBM E-score
1,GTACCCCA,0.35
2,AATAAGGA,-0.00733
3,CGGGATCC,-0.0153
4,AATAACCA,0.445
5,CAATCCAG,-0.0505
6,ATTGACTG,-0.136
7,AGGGTTTC,0.232
8,TAACTAGA,0.227
9,GGGGTTAC,0.464
10,CCCTTGAG,0.33
11,CTAACCTC,0.305
12,AAGGTTAG,0.35
13,GGCCTTCA,0.167
14,AAAAAGGG,0.243
15,GTCGCGAC,0.357
16,ACGCATAC,-0.101
17,ACCTACAA,0.178
18,CAGATTTC,-0.097
19,CGGTCATA,0.201
20,AGGTTACA,0.453
21,ATACCCTC,0.323
22,AAGACCCA,0.142
23,ATCTATCG,-0.167
24,GAGTCTTA,-0.368
25,CTGGTGAC,-0.0173

row,Sequence,PBM E-score
1,CGGTAGTA,0.107
2,CCCTGCGG,0.292
3,GGTCCTAC,-0.105
4,GGCTCAAA,-0.176
5,GCATAGAC,-0.117
6,ATCCAGTC,-0.137
7,AAGCTATT,-0.138
8,ACGTACCT,-0.126
9,CTTGGTTC,0.232
10,GACCATAA,0.287
11,ACCCTGAC,0.335
12,CACGGGTA,0.237
13,AGAGGTTG,0.218
14,AAGGTAAA,0.187
15,ATAGAAGC,-0.0622
16,GGGTCACA,0.398
17,GACTACCC,0.301
18,GACAGCCA,-0.146
19,GCCGGTTA,0.33
20,CCGTCCTC,-0.191
21,AAGGTACG,0.0328
22,ACGTAACG,-0.248
23,ACAACCAA,0.267
24,AGATAGGG,-0.0822
25,CGACAACC,0.339

row,Sequence,PBM E-score
1,CCAACCCC,0.224
2,AACCCTGG,0.392
3,AGTCGCGA,0.113
4,TAAACCTA,0.137
5,ATAACCAG,0.436
6,CCCCCTGA,-0.209
7,CGTCAGTC,-0.206
8,TAAGGGTA,0.433
9,ACCCCTTG,0.279
10,GGAGCGAC,-0.122
11,AAGTTATG,0.181
12,ACATACCG,-0.00488
13,ATTGACTC,0.049
14,AGTAAACC,0.177
15,CTACCTTA,0.327
16,ACTCAGAG,0.11
17,TTACACAA,0.21
18,AACGCTTC,-0.128
19,GCGGGGCC,-0.0181
20,GTGCTGAA,-0.117
21,AACCTGAT,0.177
22,ACCCCGGC,0.119
